The sample as a whole holds a higher share of hits than the screen did.
Methyltransferases: Primary Screen for Target Class Profiling of Small Molecule Inhibitors of Methyltransferases. purified enzyme, MTase-Glo SAH luminescence; active compounds read low. calls only at 40 µM. 25,000 compounds, 3.9% hits; call rule not given here
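Each enzyme was reacted with SAM and its substrate, with compounds tested once at 40 uM; SAH formed was read by MTase-Glo luminescence.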
An asterisk follows results filed as active; i = inactive; + = active, no number; ! = not confirmed by another sample. % is set by controls: 0 for no effect and ±100 for the full control effect.

SMILES	Methyltransferases
O=C(NCCc1ccc(Cl)cc1)c1ccc2c(=O)nc3c(-c4cccc(F)c4)n[nH]n3c2c1	i
CCC(C)NC(=O)c1ccc2c(=O)n(C(C)C)c3nn(CC(=O)Nc4ccc(F)cc4)c(=O)n3c2c1 (centres undefined)	i
CCCN1CCN(CCCN2C(=O)c3cc4occc4n3CC2(C)C(=O)NC2CCCCCC2)CC1 (centres undefined)	i
COc1ccc(-c2cnc3[nH]cc(CC(=O)Nc4ccc(C(F)(F)F)cc4)c3c2)cc1	i
COCCCNC(=O)C1(C)Cn2nc(-c3ccccc3)cc2C(=O)N1Cc1ccccc1OC (centres undefined)	i
Cc1ccc(C(N)=O)cc1-c1cc(NCc2cccnc2)nc2[nH]ccc12	i
COc1ccc(CCN(C)CCc2ccc(OC)c(OC)c2)cc1OC	i
O=C(/C=C/c1ccccc1O)O[C@@H]1O[C@H](CO)[C@@H](O)[C@H](O)[C@H]1O	i
CN1C(=O)[C@H]2CN(Cc3cn[nH]c3-c3ccc(F)cc3)C[C@H]2C1=O	i
Cc1ccc(Cn2nc3n(CCC(C)C)c(=O)c4ccc(C(=O)NCC(C)C)cc4n3c2=O)cc1	i
CC1CCN(S(=O)(=O)c2ccc3c(ccn3CC(=O)NC3CC3)c2)CC1	i
N[C@@H](Cc1cc(I)c(Oc2ccc(O)c(I)c2)c(I)c1)C(=O)O	+!
CCN1CCN(c2nc3c(S(=O)(=O)c4ccc(C)c(C)c4)nnn3c3ccc(Cl)cc23)CC1	i
Cc1ccccc1-n1c(Cn2nc(-c3cccc(O)c3)c3c(N)ncnc32)nc2cccc(C)c2c1=O	+
C=C1C(=O)O[C@@H]2[C@H]3C(C)=CC(=O)C3=C(C)CC[C@@H]12	i
O=C(NCCCc1ccccc1)c1cccc(-c2cc(O)c3ncccc3c2)c1	+
O=C(CCc1nnc2n(CCc3ccccc3)c(=O)c3ccccc3n12)NCCc1ccc(Cl)cc1	i
O=C(C1CCC1)N1CCC(Cc2nncn2Cc2ccccc2)CC1	i
CC(C)OCCCn1c(=O)c2ccccc2n2c(CCC(=O)N3CCN(c4ccccc4F)CC3)nnc12	i
CC1(C(=O)NCc2ccccc2)Cn2nc(-c3ccccc3)cc2C(=O)N1CCCc1ccccc1 (centres undefined)	i
COc1ccc(OC)c2c1cc1n2CC(C)(C(=O)NC2CCCCC2)N(C(C)c2ccccc2)C1=O (centres undefined)	i
CC12CCC3c4ccc(OC5OC(C(=O)O)C(O)C(O)C5O)cc4CCC3C1CCC2O (centres undefined)	i
Cc1ccc(N2C(=O)c3cc(C(C)(C)C)nn3CC2(C)C(=O)NCc2ccccc2)cc1 (centres undefined)	i
Cc1ccc(C)c(N2C(=O)c3cc4occc4n3CC2(C)C(=O)NC2CCCC(C)C2C)c1 (centres undefined)	i
CCn1nnc2c(N3CCOCC3)nc(-c3ccc(NC(=O)Nc4ccc(C(=O)N5CCN(C)CC5)cc4)cc3)nc21	+
SMILES	Methyltransferases
CCCN1C(=O)c2cc(C(=O)NCc3ccco3)nn2CC1(C)C(=O)NC1CCCC1 (centres undefined)	i
CCc1ccc(CNC(=O)c2cc3n(n2)CC(C)(C(=O)NCc2ccc(C)cc2)N(C)C3=O)cc1 (centres undefined)	i
CC(C)Cn1c(=O)c2ccc(C(=O)NC3CCCCC3)cc2n2c(=O)n(CC(=O)NC(C)(C)C)nc12	i
CN(C)CCNC(=O)c1cc2n(n1)CC(C)(C(=O)NCc1ccc(F)cc1)N(C)C2=O (centres undefined)	i
CCCN1C(=O)c2c(C(=O)NCCc3ccccc3C)ncn2CC1(C)C(=O)NCCC(C)C (centres undefined)	i
CC(C)NC(=O)CSc1nnc2n(C)c(=O)c3ccc(C(=O)NC4CCCCC4)cc3n12	i
COCCNC(=O)CCc1nnc2n(CCc3ccccc3)c(=O)c3ccccc3n12	i
CC1CCC(NC(=O)C2(C)Cn3c(nc4ccccc43)C(=O)N2Cc2ccccc2F)CC1 (centres undefined)	i
Fc1cccc(-c2nnn3c2nc(NCCc2ccccc2)c2ccccc23)c1	+
CCOC(=O)Nc1ccc(NCc2ccc(F)cc2)nc1N	+
Cn1c(=O)c2[nH]c(-c3ccc(S(=O)(=O)O)cc3)nc2n(C)c1=O	+
CC(C)OCCCNC(=O)c1cc2n(n1)CC(C)(C(=O)NC1CCCCC1)N(C)C2=O (centres undefined)	i
COc1ccc(CNC(=O)CCc2nnc3n(Cc4ccccc4Cl)c(=O)c4ccccc4n23)cc1	i
COc1cc(C(=O)OC[C@H]2O[C@@H](Oc3ccccc3/C=C/C(=O)O)[C@H](O)[C@@H](O)[C@@H]2O)cc(OC)c1OC	+
CC1(C(=O)NC2CCCC2)Cn2c(ccc2-c2ccco2)C(=O)N1CCCc1ccccc1 (centres undefined)	i
COc1ccc2cc3n(c2c1)CC(C)(C(=O)NCC1CCCO1)N(CCc1ccc(Cl)cc1)C3=O (centres undefined)	i
CCN1C(=O)c2cc(C(=O)N3CCN(c4cccc(OC)c4)CC3)nn2CC1(C)C(=O)NC1CCCC1 (centres undefined)	i
CC(C)Cn1c(=O)c2ccc(C(=O)NC3CCCCC3)cc2n2c(=O)n(CC(=O)NC(C)C)nc12	i
CN(Cc1ccccc1)C(=O)CCn1ccc2cc(S(=O)(=O)N3CCCCC3)ccc21	i
C=CCn1c(=O)c2c(nc(-c3ccc(S(=O)(=O)O)cc3)n2C)n(C)c1=O	i
C=CC(=O)N1CCN(C(=O)c2cc(-c3cc(Cl)ccc3Cl)c(Cl)cc2OC)CC1	+
COc1cccc(CN2C(=O)c3nc4ccccc4n3CC2(C)C(=O)NC2CCCCC2)c1 (centres undefined)	i
COc1ccccc1CNC(=O)C1(C)Cn2nc(-c3ccccc3)cc2C(=O)N1Cc1ccccc1C (centres undefined)	i
CCOC(=O)c1cc2n(n1)CC(C)(C(=O)NC1CCCCCC1)N(c1ccc(F)cc1F)C2=O (centres undefined)	i
CC1CCC(NC(=O)C2(C)Cn3c(ccc3-c3ccco3)C(=O)N2CCCN2CCCCC2)CC1 (centres undefined)	i
CC1(C(=O)NC2CCCCCC2)Cn2c(cc3occc32)C(=O)N1CCc1ccccc1 (centres undefined)	i
CCC(C)NC(=O)CCc1nnc2n(Cc3ccc(Cl)cc3)c(=O)c3ccccc3n12 (centres undefined)	i
Fc1ccccc1Nc1ccnc(N2CC3CCC(C2)N3CC(F)(F)F)n1	i
CC(C)CC(=O)OC[C@H]1O[C@@](COC(=O)CC(C)C)(O[C@H]2O[C@H](CO)[C@@H](O)[C@H](O)[C@H]2OC(=O)CC(C)C)[C@@H](OC(=O)CC(C)C)[C@@H]1O	i
C=C1CCC2C(C)(C)CCC[C@]2(C)[C@H]1C/C=C(\CO)C(=O)C(=O)O (some centres undefined)	i
